A selection: hits, their analogues and other compounds. The true share with any hit is near 19%.
KB-V1 cytotox: KB-V1 MDR subline cytotoxicity; KB-V1 MDR cells viability, CellTiter-Glo, 72 h; Potency, µM (doses to about 46.1 µM), actives largely listed as cytotoxic; 3.4% of 400,000 active; AID 1347076; note: nearly all actives have a fitted effect of over 60% in size
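Cytotoxicity toward P-gp-expressing KB-V1 cells was determined as loss of CellTiter-Glo luminescence after 72 h at 37 degrees C. Compounds were tested in quantitative HTS format across a concentration range, with curves fitted to normalized data.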
DT40 TDP1 no CPT: qHTS for Inhibitors of human tyrosyl-DNA phosphodiesterase 1 (TDP1): qHTS in cells in absence of CPT; 15% of 420,000 active; DT40 Tdp1-/- hTDP1 cells, no CPT, ATP luminescence, 48 h; Potency, µM (highest dose often 46.2 µM), for the others: at the top dose activity change, negative = growth inhibition, usual class: inhibitors; AID 686978, 2013; note: nearly all actives have a fitted effect of over 55% in size
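Growth of hTDP1-complemented DT40 Tdp1-knockout cells is measured by ATP luminescence after at least 48 hr compound exposure at 37 °C, with DMSO substituting for the 20 nM CPT used in the parallel screen.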
HT1080 IDH1KD tx: kills HT-1080 cells with IDH1 knockdown. HT-1080 IDH1 knockdown viability, ATP luminescence, 48 h. Potency, µM (doses to about 46.1 µM), for inactives: at the top dose activity, negative = toxicity, actives largely listed as cytotoxic. 2% of 360,000 active. AID 686971;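 note: 0% = DMSO wells and -100% = cell-free medium wells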
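In this qHTS, HT-1080 cells depleted of IDH1 are exposed for 48 h at 37 °C to compound titrations. Toxicity is scored from CellTiter-Glo luminescence, with DMSO as full viability and medium alone as none.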
HT1080-NT tox: kills 2HG-producing HT-1080-NT fibrosarcoma cells; HT-1080-NT fibrosarcoma viability, CellTiter-Glo ATP luminescence, 48 h; Potency, µM (series often up to 46.1 µM), for the others: top-dose activity, negative = less viability, most hits filed as cytotoxic; 1.6% of 360,000 active; AID 686970;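 note: NT is the 2HG producing partner of a matched IDH1 knockdown line; 0% = DMSO-treated cells and -100% = media-only wells without cells; nearly all actives have a fitted effect of over 55% in size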
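750 cells/well, RPMI + 5% FBS; 2 h settle, compound pin-transfer, 48 h at 37 degrees C. CellTiter-Glo 10 min RT, luminescence. Normalized to DMSO and media-only wells.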
KB-3-1 cytotox: kills parental KB-3-1 adenocarcinoma cells. 1.4% of 400,000 active. AID 1347075. Potency, µM (titrated, usually from 46.1 µM), most hits filed as cytotoxic. KB-3-1 viability, CellTiter-Glo ATP luminescence, 72 h; note: nearly all actives have a fitted effect of over 60% in size
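Luminescent ATP read-out (CellTiter-Glo) measures survival of drug-naive KB-3-1 cells after 72 h compound exposure at 37 °C. Titration series was screened from lowest to highest concentration, with DMSO vehicle plates as background controls.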
DT40 TDP1 CPT: DT40-hTDP1 cell growth loss with CPT. chicken DT40 Tdp1-/-;hTDP1 cells + 20 nM CPT, ATP luminescence, 48 h. Potency, µM (doses to about 46.2 µM), for inactives: at the top dose activity change, negative = growth inhibition, hits mostly inhibitors. 12% of 420,000 active. AID 686979; note: nearly all actives have a fitted effect of over 55% in size
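Cell growth measured by CellTiter-Glo luminescence after a minimum 48 h, 37 C compound exposure with 20 nM CPT in Tdp1-knockout DT40 cells stably expressing hTDP1, seeded 400/well; qHTS titration format.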
Numbers without * were called inactive; i = inactive; u = inconclusive; x = not tested or not shown; [ ] = dose if it differs, or a comment. Calls come from the whole dose curve; as a rule, active = well fitted curve in the direction sought with a large enough effect; inconclusive = small, poorly fitted or top-dose-only effect, or another doubt; inactive = no such curve, though single readings can be large; an effect the other way counts as inactive or inconclusive. Unless noted, % is set by controls: 0 for no effect and ±100 for the full control effect; potency is the fitted concentration of half-maximal effect.

SMILES	KB-V1 cytotox	DT40 TDP1 no CPT	HT1080 IDH1KD tx	HT1080-NT tox	KB-3-1 cytotox	DT40 TDP1 CPT
CC(C)CNC(=O)C1(C)CCCN1C(=O)Cc1cccc2ccccc12 (configuration not stated)	i	8.2µM*	-1%	-1%	i	9.2µM*
CCc1ccc2c(c1)NC(c1ccc(C)cc1)=NC(c1cccs1)=N2	i	26µM*	x	x	i	u
COC(=O)[C@]12CCCCC=C1N(Cc1ccc3c(c1)OCO3)C(=O)[C@H](CC(=O)N1CCCC1)C2	u	u	-11%	-8%	i	u
COc1ccccc1Nc1nc(N)nc(CSc2nc(C)cc(C)n2)n1	13µM*	-12%	0%	-1%	u	32%
Cc1cccc(C(=O)OCC(=O)N(C)CC(=O)Nc2ccc(Cl)c(C(F)(F)F)c2)c1	i	u	2%	4%	i	15µM*
COc1ccc(OC)c(Nc2nc3nonc3nc2N2CCCC(C)C2)c1 (configuration not stated)	i	u	8%	1%	i	-3%
c1cc2c(c(CC3CO3)c1CC1CO1)OCCOCCOCCOCCO2 (configuration not stated)	i	2.3µM*	0%	0%	i	2.1µM*
CC(C)CC(=NNC(=O)c1ccncc1)c1cc(Cl)ccc1O	u	2.6µM*	0.82µM*	u	u	3.7µM*
COc1ccccc1N1CCN(C(=O)c2sc3nc4n(c(=O)c3c2C)CCC4)CC1	i	7%	0%	18%	i	1%
Cc1cnn(CCC(=O)NNC(=S)NCC(C)C)c1	i	26µM*	23%	13%	i	u
Cc1ccc2[nH]c(=O)c3cc(C(=O)N(C)c4ccc(Br)cc4)sc3c2c1	i	3.3µM*	x	x	i	3.7µM*
CCc1cccc(C)c1NC(=O)COCc1cc(-c2ccc3c(c2)OCO3)on1	i	u	x	x	u	23µM*
O=c1cnc2cnc(Oc3ccccc3)nc2n1C1CC1	x	-1%	x	x	x	-2%
CCOC(=O)N1CCN(S(=O)(=O)c2ccc(F)c(C(=O)Nc3cccc(Cl)c3C)c2)CC1	3.3µM*	u	-18%	-8%	i	u
COCc1ccc(C(=O)N2CCOc3ccc(CN4CCN(c5ccc(F)cc5)CC4)cc3C2)o1	x	21µM*	x	x	x	21µM*
C/C(=N\Nc1cc(C)nc(-c2ccccc2O)n1)c1ccccc1O	u	13µM*	5%	0%	u	-86%
COc1ccc(-n2c(SCC(=O)NCc3ccccc3)nc3c([nH]c4ccccc43)c2=O)cc1	i	u	x	x	i	18µM*
Cc1cnc(C(=O)OCC(=O)N2CCN(S(=O)(=O)c3ccc(Cl)cc3)CC2)cn1	i	-8%	14%	-1%	i	-5%
S=C(c1ccc(OCc2ccccc2)cc1)N1CCCC1	i	u	-16%	-3%	i	18µM*
COc1ccc(CCNc2nc3c(-c4cccc(C)c4)nnn3c3ccccc23)cc1OC	i	-3%	x	x	i	22%
CC(=O)Nc1ccc(S(=O)(=O)Nc2nc3ccccc3nc2Nc2cccc(S(N)(=O)=O)c2)cc1	i	-1%	6%	1%	i	-5%
CN(C(=O)c1ccc(NC(=O)C2CCN(C(=O)OC(C)(C)C)CC2)cc1)C1CCC1	i	18µM*	8%	0%	i	18µM*
CCOc1ccc(N(C(C)C(=O)NCCSc2ccc(C)cc2)S(C)(=O)=O)cc1 (configuration not stated)	i	u	x	x	i	-28%
Cn1ccc2c(-c3ccc(C(C)(C)C)cc3)cc3c(c21)C1CCC3O1 (configuration not stated)	u	23µM*	u	u	i	u
COc1cccc(NC(=O)C2(C)CCN2C(=O)CC2CCCC2)c1 (configuration not stated)	16µM*	u	-8%	9%	i	u
SMILES	KB-V1 cytotox	DT40 TDP1 no CPT	HT1080 IDH1KD tx	HT1080-NT tox	KB-3-1 cytotox	DT40 TDP1 CPT
CCOCCCNC(=O)/C(C#N)=C/c1ccc([N+](=O)[O-])o1	i	1.8µM*	7.3µM*	u	i	1.3µM*
O=C(c1ccc2c(c1)N(Cc1ccc(Cl)cc1)C(=O)c1ccccc1S2(=O)=O)N1CCN(c2ccccn2)CC1	i	23µM*	x	x	u	16µM*
Cc1ccc(CNC(=O)CN2CCN(Cc3ccc(F)cc3)C2=O)cc1	i	-24%	x	x	i	-5%
Cc1ccc(S(=O)(=O)N(C)C[C@H]2Oc3cc(C#CC4CCCC4)ccc3S(=O)(=O)N([C@H](C)CO)C[C@H]2C)cc1	i	18µM*	u	-18%	u	18µM*
Cc1nnc(SCC(=O)N2c3ccccc3CC2C)s1 (configuration not stated)	i	-6%	5%	12%	i	-19%
OCCNc1nc(C2CC2)nc2c1nnn2Cc1ccccc1Cl	6.5µM*	-14%	u	-11%	i	2%
Brc1ccc(C2Nc3cccc4cccc(c34)N2)o1	i	18µM*	0%[9.24 µM]	u	i	21µM*
CCCc1nc2oc3c(NCC4CCCO4)ncnc3c2c2c1COC(C)(C)C2 (configuration not stated)	u	u	-1%	-1%	i	29µM*
Cc1ccc(CNC(=O)C2CCCN(S(=O)(=O)c3c(C)n[nH]c3C)C2)cc1 (configuration not stated)	i	-21%	12%	11%	i	u
COC(=O)/C(=C\c1cc(OC)c(OC)c(OC)c1)c1nc2ccccc2[nH]1	u	16µM*	u	u	15µM*	u
CS(=O)(=O)NCC(c1ccco1)N1CCN(c2ccccc2)CC1 (configuration not stated)	x	-16%	x	x	x	-12%
CCc1nc2cc(C(=O)N[C@H]3CCCCNC3=O)cc(NC(=O)c3ccccc3OC)c2n1C	x	-14%	x	x	x	-15%
CN(Cc1ccccc1)C(=O)c1cccc(NC(=O)Cc2ccc(NC(=O)C3CCN(C(=O)c4ccccc4)CC3)cc2)c1	i	-28%	8%	7%	i	-22%
COC(=O)c1cc(NC(=O)Cn2nc(-c3ccc(C)c(C)c3)ccc2=O)cc(C(=O)OC)c1	i	-5%	x	x	i	4%

Compound activity as filed in PubChem BioAssay.
